The values below come from PubChem BioAssay (Tox21).

Inconclusive results are not listed. Entries that show only a call come without a potency. Calls of active or inactive are those of the source. Calls come from the whole dose curve; as a rule, active = well fitted cell-killing curve with a large enough effect in the repeat runs; inconclusive = weak or mixed curves, or effect the other way; inactive = flat fitted curve, though single readings scatter.

The nature of the test: qHTS assay to identify small molecule antagonists of the androgen receptor (AR) signaling pathway using the MDA cell line in the presence of 0.5 nM R1881 - cell viability counter screen (AID 1259242). Note: nearly all actives have a fitted effect of over 45% in size. To be noted: MDA-kb2 viability, CellTiter-Fluor protease fluorescence, 16 h; series mostly up to 92.4 µM. The source says: U.S. Tox21 Program National Center for Advancing Translational Sciences [NCATS] NIH Chemical Genomics Center [NCGC] U.S. Environmental Protection Agency [EPA] National Institutes of Environmental Health Sciences [NIEHS] National Toxicology Program [NTP] U.S. Food and Drug Administration [FDA] Tox21 Assay Overview: Androgen receptor (AR) is an important member of the nuclear receptor family. Its signaling plays a critical role in AR-dependent prostate cancer and other androgen related diseases. Considerable attention has been given in the past decades to develop methods to study and screen for the environmental chemicals that have the potential to interfere with metabolic homeostasis, reproduction, developmental and behavioral functions. Therefore AR binding assay for screening androgen antagonists can be used to identify potential endocrine disruptors. MDA-kb2 cells (from ATCC, deposited by Wilson et al.) were used to screen for AR inhibitors against Tox21 compound libraries. These cells are human breast carcinoma cells that were stably transfected with a luciferase reporter gene under control of the MMTV promoter that contains response elements for both androgen receptor (AR) and glucocorticoid receptor (GR). The current screening for identification of AR inhibitors against Tox21 libraries used lower concentration of (0.5 nM) R1881 as a stimulator. The cytotoxicity of the Tox21 compound libraries against MDA-kb2 cell line was tested by measuring live-cell protease activity using CellTiter-Fluor assay in the same wells.
Tox21 Assay Protocol Summary: MDA-kb2 cells (cells cultured without CO2) were dispensed at 3,000 cells/well in 4 uL of culture medium into white wall/solid-bottom 1536-well plates (Corning Life Sciences, Corning, NY) using a Multidrop Combi (ThermoFisher Scientific, Waltham, MA) dispenser. After the assay plates were incubated at a 37C and 0% CO2 for 5 hr, 23 nL of compounds dissolved in DMSO, positive controls or DMSO only was transferred to the assay plate by a Pintool station (Kalypsys, San Diego, CA). The transfer of compounds was followed by the addition of 1 uL of 0.5 nM (final concentration) agonist (R1881)/culture medium using a Flying Reagent Dispenser (FRD, Aurora Discovery, San Diego, CA). The plates were incubated at 37C and 0% CO2 for 16 hr. For cytotoxicity assay, 1 uL of CellTiter-Fluor reagent (Promega Corporation, Madison, WI) was added to each well using the FRD and after 30 min incubation at 37C and 0% CO2, The fluorescence intensity was measured using ViewLux plate reader (PerkinElmer, Shelton, CT).
On the technique in general: In qHTS, concentration-response curves come from the screen itself.
For `CCCCCBr`, the Potency result was “inactive”.

Consider `O=[N+]([O-])O[C@H]1CO[C@H]2[C@@H]1OC[C@H]2O[N+](=O)[O-]`, for which the Potency entry was “inactive”. On the same count and under the same terms, the entry for `C=CCSSCC=C` is “inactive”; for `CCCSP(=S)(OCC)Oc1ccc(SC)cc1` (stereo not given) it is “inactive”. Same read-out and setting: the entry for `CCCC(C)(COC(N)=O)COC(=O)NC(C)C` (stereo not given) is “inactive”; for `O=C(Cc1ccccc1)OCCc1ccccc1` it is “inactive”.

`CCOP(=S)(OCC)SCSc1cc(Cl)ccc1Cl`: the Potency entry was “inactive”.

For the compound `COC(=O)Cc1ccccc1`, the Potency entry was “inactive”. Still for that read-out and setting: the entry for `Cc1nc(N(C)C)nc(OC(=O)N(C)C)c1C` is “inactive”. The same measure, in the same setting: the result for `O=C(O)C(F)(F)C(F)(F)C(F)(F)C(F)(F)C(F)(F)F` reads “inactive”; that for `CCOP(=S)(S)OCC`, “inactive”; that for `Nc1cccc2ccccc12`, “inactive”. The same measure, in the same setting: the result for `C1CS1` reads “inactive”. With `CCCCC1C(=O)NC(=O)N(C2CCCCC2)C1=O` (stereo not given), the Potency entry was “inactive”. As to `CCSCc1ccccc1OC(=O)NC`, the Potency entry was “inactive”. The same measure, in the same setting: the result for `CCOC(C(=O)OCCN(C)C)(c1ccccc1)c1ccccc1` reads “inactive”.

For the compound `Nc1c(Br)cc(Br)c2c1C(=O)c1ccccc1C2=O`, the viability change, negative = cytotoxic was 2.34% [at 19 µM] (inactive). Take `CCCC1CCCCN1` (stereo not given): the Potency result was “inactive”. On the same count and under the same terms, the result for `CC(C)c1ccc(NC(=O)N(C)C)cc1` reads “inactive”. On the same count and under the same terms, the result for `CN[C@@H](C)[C@H](O)c1ccccc1` reads “inactive”; that for `CC(Cc1ccccc1)NCc1ccccc1Cl` (stereo not given), “inactive”; that for `CC(C)c1ccc(OP(=O)(Oc2ccc(C(C)C)cc2)Oc2ccc(C(C)C)cc2)cc1`, “inactive”. The same measure, in the same setting: the result for `O=C(O)CCCOc1ccc(Cl)cc1Cl` reads “inactive”; that for `CC(C)C1(C)N=C(c2ncccc2C(=O)O)NC1=O` (stereo not given), “inactive”. Regarding `O=C(O)C(F)(F)C(F)(F)C(F)(F)C(F)(F)C(F)(F)C(F)(F)C(F)(F)C(F)(F)F`, the Potency result is “inactive”. The same measure, in the same setting: the entry for `Clc1ccccc1` is “inactive”. In the case of `C#CC(O)(C=CCl)CC` (stereo not given), the Potency result was “inactive”. For the compound `CCOC(=O)c1cn2nc(OP(=S)(OCC)OCC)cc2nc1C`, the Potency entry is “inactive”. On the same count and under the same terms, the entry for `NNCCO` is “inactive”; for `CCCN(CCOc1c(Cl)cc(Cl)cc1Cl)C(=O)n1ccnc1` it is “inactive”. Still for that read-out and setting: the result for `C[C@H]1[C@@H]2Cc3ccc(O)cc3[C@@]1(C)CCN2C` reads “inactive”. On to `O=C(O)c1ccc(=O)[nH]c1`, for which the Potency result was “inactive”. Consider `Cc1cnc(C2=NC(C)(C(C)C)C(=O)N2)c(C(=O)O)c1` (stereo not given), for which the Potency entry was “inactive”.

Regarding `COc1ccc2c(c1OC)C(=O)O[C@H]2[C@@H]1c2cc3c(cc2CCN1C)OCO3`, the Potency result was “inactive”.

Take `CCCN(CCC)c1c([N+](=O)[O-])cc(C(C)C)cc1[N+](=O)[O-]`: the Potency result was “inactive”. Still for that read-out and setting: the entry for `CCCCC#N` is “inactive”; for `CCOP(=S)(OCC)Oc1ccc(S(C)=O)cc1` (stereo not given) it is “inactive”; for `O=C(O)c1cc(I)cc(I)c1I` it is “inactive”. Still for that read-out and setting: the result for `COP(=O)(OC)OC(Br)C(Cl)(Cl)Br` (stereo not given) reads “inactive”. The same measure, in the same setting: the result for `O=C(O)COc1cc(Cl)c(Cl)cc1Cl` reads “inactive”.
